Experimental data taken from PubChem BioAssay AID1159580 (chemical genetic matrix, 2015).
In all, about 5,500 compounds went through this assay and about 2,000 (36%) were called active. Not shown: some 18% with an inconclusive outcome. Cut-off read from the data, not from the text of the source: active = normalized growth mostly below about 0.91 (no sharp cut-off); inconclusive = no clear call, values can overlap the other calls; inactive = mostly above about 0.92. The list shows a part of the results.

Assay: chemical genetic growth profiling, strain panel (AID 1159580);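 note: tested at 20 µM; growth read once vehicle control cultures reached saturation at 30 °C; 1 = growth at the plate median or of vehicle wells; lower values mean less growth of the strain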
Settings: S. cerevisiae deletion strains, growth OD

Measured: normalized growth

COc1cc2nc(N(C)CCCNC(=O)C3CCCO3)nc(N)c2cc1OC (stereo not given)
inactive: locus YAL021C, strain ccr4, hits give low values 1.02 | locus YAL026C, strain drs2, hits give low values 1 | locus YAL030W, strain snc1, hits give low values 0.979 | locus YBL061C, strain skt5, hits give low values 0.986 | locus YBR009C, strain hhf1, hits give low values 1.01 | locus YBR021W, strain FUR4, hits give low values 0.994 | locus YBR023C, strain chs3, hits give low values 0.997 | locus YBR171W, strain sec66, hits give low values 0.988 | locus YBR229C, strain ROT2, hits give low values 1 | locus YBR231C, strain swc5, hits give low values 0.998 | locus YBR279W, strain paf1, hits give low values 0.993 | locus YCL011C, strain gbp2, hits give low values 0.993 | locus YCL016C, strain dcc1, hits give low values 1 | locus YCL029C, strain bik1, hits give low values 1.02 | locus YCL061C, strain MRC1, hits give low values 0.996 | locus YCL069W, strain vba3, hits give low values 0.993 | locus YCR088W, strain abp1, hits give low values 0.986 | locus YDL005C, strain med2, hits give low values 1 | locus YDL035C, strain GPR1, hits give low values 1.03 | locus YDL040C, strain nat1, hits give low values 0.993 | locus YDL074C, strain BRE1, hits give low values 1.03 | locus YDL101C, strain DUN1, hits give low values 1.01 | locus YDL185W, strain tfp1, hits give low values 1.02 | locus YDL192W, strain arf1, hits give low values 1.01 | locus YDR001C, strain nth1, hits give low values 0.997 | locus YDR069C, strain doa4, hits give low values 0.991 | locus YDR101C, strain arx1, hits give low values 1.01 | locus YDR137W, strain rgp1, hits give low values 1 | locus YDR159W, strain sac3, hits give low values 1.03 | locus YDR162C, strain NBP2, hits give low values 1.03 | locus YDR195W, strain ref2 0.972 | locus YDR297W, strain sur2, hits give low values 1 | locus YDR318W, strain mcm21, hits give low values 1.02 | locus YDR334W, strain swr1, hits give low values 0.999 | locus YDR335W, strain msn5, hits give low values 1 | locus YDR388W, hits give low values 0.999 | locus YDR392W, strain spt3, hits give low values 1.01 | locus YDR502C, strain sam2, hits give low values 1 | locus YEL003W, strain gim4, hits give low values 1 | locus YEL037C, strain rad23, hits give low values 0.998 | locus YEL061C, strain CIN8 (second series), hits give low values 0.986 | locus YEL061C, strain CIN8, hits give low values 1.01 | locus YER015W, strain faa2, hits give low values 0.995 | locus YER016W, strain bim1, hits give low values 0.998 | locus YER110C, hits give low values 1 | locus YER111C, strain swi4, hits give low values 0.987 | locus YER155C, strain BEM2 (second series), hits give low values 0.999 | locus YER155C, strain BEM2, hits give low values 0.998 | locus YER167W, strain BCK2, hits give low values 1.01 | locus YFR010W, strain ubp6, hits give low values 0.992 | locus YGL078C, strain dbp3, hits give low values 1 | locus YGL086W, strain mad1, hits give low values 1.01 | locus YGL167C, strain pmr1, hits give low values 0.995 | locus YGL173C, strain kem1, hits give low values 0.994 | locus YGL227W, strain vid30, hits give low values 0.986 | locus YGL240W, strain doc1, hits give low values 0.987 | locus YGL248W, strain PDE1, hits give low values 1.01 | locus YGL253W, strain hxk2, hits give low values 0.992 | locus YGR135W, strain pre9, hits give low values 0.998 | locus YGR252W, strain gcn5, hits give low values 0.95 | locus YHR013C, strain ard1, hits give low values 0.999 | locus YHR027C, strain rpn1, hits give low values 0.997 | locus YHR030C, strain SLT2, hits give low values 1.03 | locus YHR079C, strain IRE1 (second series), hits give low values 0.997 | locus YHR094C, strain hxt1, hits give low values 1 | locus YHR129C, strain ARP1, hits give low values 1.01 | locus YHR142W, strain chs7, hits give low values 0.979 | locus YHR200W, strain rpn10, hits give low values 1.01 | locus YIL066C, strain RNR3, hits give low values 1.04 | locus YIL073C, strain SPO22, hits give low values 1.03 | locus YIL125W, strain kgd1, hits give low values 1.01 | locus YIR030C, strain dcg1, hits give low values 0.995 | locus YJL092W, strain hpr5, hits give low values 0.995 | locus YJL095W, strain BCK1 (second series), hits give low values 0.994 | locus YJL095W, strain BCK1, hits give low values 1.03 | locus YJL115W, strain asf1, hits give low values 1 | locus YJL129C, strain trk1, hits give low values 1 | locus YJL134W, strain LCB3, hits give low values 1.02 | locus YJL154C, strain vps35, hits give low values 0.993 | locus YJL164C, strain tpk1, hits give low values 1 | locus YJL166W, strain qcr8, hits give low values 0.985 | locus YJL168C, strain set2, hits give low values 0.994 | locus YJL187C, strain SWE1 (second series), hits give low values 1.02 | locus YJL187C, strain SWE1, hits give low values 0.999 | locus YJR043C, strain POL32, hits give low values 1.03 | locus YJR075W, strain HOC1, hits give low values 1.01 | locus YKL009W, strain mrt4, hits give low values 1.01 | locus YKL068W, hits give low values 1.01 | locus YKL085W, strain MDH1 (second series), hits give low values 1.02 | locus YKL085W, strain MDH1, hits give low values 1.02 | locus YKL190W, strain CNB1, hits give low values 1.03 | locus YKR001C, strain vps1, hits give low values 1.01 | locus YKR026C, strain gcn3, hits give low values 0.995 | locus YKR091W, strain srl3, hits give low values 0.995 | locus YLL001W, strain dnm1, hits give low values 0.99 | locus YLL026W, hits give low values 0.992 | locus YLL041C, strain sdh2, hits give low values 0.998 | locus YLR027C, strain aat2, hits give low values 0.991 | locus YLR039C, strain RIC1, hits give low values 1.07 | locus YLR058C, strain SHM2, hits give low values 1.02 | locus YLR102C, strain apc9, hits give low values 1.01 | locus YLR221C, strain rsa3, hits give low values 0.998 | locus YLR258W, strain gsy2, hits give low values 0.994 | locus YLR262C, strain YPT6 (second series), hits give low values 0.981 | locus YLR262C, strain YPT6, hits give low values 1.07 | locus YLR268W, strain sec22, hits give low values 0.99 | locus YLR320W, strain mms22, hits give low values 1 | locus YLR330W, strain CHS5, hits give low values 1.02 | locus YLR342W, strain FKS1 (second series), hits give low values 1.03 | locus YLR342W, strain FKS1, hits give low values 0.995 | locus YLR357W, strain rsc2, hits give low values 0.984 | locus YLR370C, strain arc18, hits give low values 1.01 | locus YLR371W, strain rom2, hits give low values 1.02 | locus YLR384C, strain iki3, hits give low values 0.988 | locus YLR418C, strain cdc73, hits give low values 0.995 | locus YML016C, strain PPZ1, hits give low values 1.01 | locus YML032C, strain rad52, hits give low values 1 | locus YML120C, strain ndi1, hits give low values 0.998 | locus YML124C, strain tub3, hits give low values 0.997 | locus YMR058W, strain fet3, hits give low values 0.996 | locus YMR078C, strain ctf18, hits give low values 0.998 | locus YMR125W, strain sto1, hits give low values 0.995 | locus YMR129W, hits give low values 0.987 | locus YMR205C, strain PFK2, hits give low values 0.993 | locus YMR223W, strain ubp8, hits give low values 1.03 | locus YMR231W, strain pep5, hits give low values 1 | locus YMR307W, strain GAS1, hits give low values 1.02 | locus YNL067W, strain RPL9B, hits give low values 1.02 | locus YNL071W, strain lat1, hits give low values 1 | locus YNL209W, strain ssb2, hits give low values 0.996 | locus YNL233W, strain BNI4, hits give low values 1.02 | locus YNL248C, strain rpa49, hits give low values 0.982 | locus YNL250W, strain rad50, hits give low values 1.04 | locus YNL271C, strain bni1, hits give low values 1 | locus YNL298W, strain CLA4, hits give low values 1 | locus YNL307C, strain MCK1, hits give low values 1 | locus YNL322C, strain KRE1 (second series), hits give low values 0.985 | locus YNR049C, strain mso1, hits give low values 0.994 | locus YNR052C, strain pop2, hits give low values 0.995 | locus YOL012C, strain htz1 0.863 | locus YOL147C, strain pex11, hits give low values 1.01 | locus YOR001W, strain rrp6, hits give low values 1 | locus YOR061W, strain CKA2, hits give low values 1.02 | locus YOR069W, strain VPS5, hits give low values 1 | locus YOR070C, strain gyp1, hits give low values 0.998 | locus YOR080W, strain dia2, hits give low values 0.983 | locus YOR083W, strain WHI5, hits give low values 1 | locus YOR106W, strain vam3, hits give low values 1.01 | locus YOR136W, strain idh2, hits give low values 1 | locus YOR144C, strain elg1, hits give low values 0.999 | locus YOR184W, strain ser1, hits give low values 1.03 | locus YOR265W, strain rbl2, hits give low values 0.988 | locus YOR270C, strain vph1, hits give low values 1.03 | locus YOR290C, strain snf2, hits give low values 1.03 | locus YOR316C, strain cot1, hits give low values 0.999 | locus YPL051W, strain arl3, hits give low values 0.997 | locus YPL078C, strain atp4, hits give low values 0.988 | locus YPL106C, strain sse1, hits give low values 0.991 | locus YPL240C, strain hsp82, hits give low values 0.974 | locus YPL241C, strain CIN2, hits give low values 1.01 | locus YPR119W, strain clb2, hits give low values 0.991 | locus YPR141C, strain kar3, hits give low values 1.01 | locus YPR163C, strain tif3, hits give low values 1 | locus YPR167C, strain met16, hits give low values 1 | strain wtn01, hits give low values 0.998
